Bioassay records as filed in PubChem BioAssay.
EPAC2 ant val: validation of human EPAC2 antagonists. EPAC2 Rap1B BODIPY-GDP exchange, fluorescence. Potency, µM (top dose mostly 112 µM), usual class: inhibitors. 1.7% of 16,000 active. AID 1645886; also: nearly all actives have a fitted effect of over 40% in size
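Normalized against a 6.5 mM cAMP agonist control, compounds were tested on 100 nM EPAC2 exchanging Rap1B-bound BODIPY-GDP (250 nM) for 50 uM GDP. Fluorescence drop (ex 480, em 540 nm) was tracked at room temperature over 30 min at 5-min intervals.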
EPAC1 ag val: human EPAC1 agonism, validation | O95398 | EPAC1 Rap1b BODIPY-GDP exchange, fluorescence | Potency, µM, most hits filed as activators | 1% of 16,000 active; also: nearly all actives have a fitted effect of over 70% in size
Each line names hits and unclear results; the compound was inactive in the other large screens; ! = a repeat was not active. An excerpt weighted towards active compounds, which were near 2.9% of everything screened. Calls follow the shape of the dose curve; as a rule, active = well fitted curve in the direction sought with a large enough effect; inconclusive = small, poorly fitted or top-dose-only effect, or another doubt; inactive = no such curve, though single readings can be large; an effect the other way counts as inactive or inconclusive.

Cc1ccccc1-n1c(C)nc2ccccc2c1=O	none
CCCCC/C=C\C/C=C\C/C=C\C/C=C\CCCC(=O)Nc1ccc(O)cc1	EPAC2 ant val 32µM
O=c1c2ccccc2[se]n1-c1ccccc1	EPAC2 ant val 40µM!
CC1(C)CC/C(=C/c2ccc(Cl)cc2)C1(O)Cn1cncn1 (configuration not stated)	EPAC2 ant val inconclusive
CCN(CC)CCO[C@H]1CC[C@@]2(C)C(=CC[C@@H]3[C@@H]2CC[C@]2(C)C(=O)CC[C@@H]32)C1	none
COC(=O)/C(C)=C\CC12OC(C)(C)C3CC(C=C4C(=O)c5c(OC)c6c(c(CC=C(C)C)c5OC431)OC(C)(CCC=C(C)C)C=C6)C2=O (configuration not stated)	none
CCCCCc1cc(O)c2c(c1)OC(C)(C)[C@@H]1CCC(C)=C[C@@H]21	EPAC2 ant val inconclusive
C[C@@H]1[C@H]2Cc3ccc(O)cc3[C@]1(C)CCN2C	none
CCc1cc(OC)c(C[C@@H](C)N)cc1OC	none
CO[C@H]1[C@@H](O)C[C@H](O[C@H]2[C@@H](O)C[C@H](O[C@H]3[C@@H](O)C[C@H](O[C@H]4CC[C@@]5(C)[C@H](CC[C@@H]6[C@@H]5C[C@@H](O)[C@]5(C)[C@@H](C7=CC(=O)OC7)CC[C@]65O)C4)O[C@@H]3C)O[C@@H]2C)O[C@@H]1C	none
CCCCc1ccc(C(=O)O)nc1	none
CC(=O)Oc1c2c(c(CC=C(C)C)c3c1C(=O)C1=CC4CC5C(C)(C)OC(C/C=C(\C)C(=O)O)(C4=O)[C@]15O3)OC(C)(CCC=C(C)C)C=C2 (some centres not stated)	EPAC2 ant val 71µM
CN1[C@H]2CC[C@@H]1[C@@H](C(=O)O)[C@@H](OC(=O)c1ccccc1)C2	EPAC2 ant val inconclusive
CCCCC/C=C\C/C=C\C/C=C\C/C=C\CCCC(=O)NCC(=O)O	none
CCOP(=O)(NC(C)C)Oc1ccc(SC)c(C)c1 (configuration not stated)	EPAC2 ant val 50µM
Clc1ccc(CSC(Cn2ccnc2)c2ccc(Cl)cc2Cl)cc1 (configuration not stated)	EPAC2 ant val 45µM!, EPAC1 ag val 50µM!
COc1ccc2c3c1O[C@H]1[C@@H](O)C=C[C@H]4[C@@H](C2)NCC[C@@]341	none
O=c1oc2ccccc2c(O)c1C(CC(O)c1ccc(-c2ccc(Br)cc2)cc1)c1ccccc1 (configuration not stated)	EPAC2 ant val 79µM
CCC(=O)C(CC(C)N(C)C)(c1ccccc1)c1ccccc1 (configuration not stated)	EPAC1 ag val inconclusive
C[C@]12CC[C@H](O)C[C@H]1CC[C@@H]1[C@@H]2CC[C@]2(C)[C@@H](c3ccc(=O)oc3)C[C@H]3O[C@]132	none
CC(=O)O[C@H]1C[C@H](O[C@H]2[C@@H](O)C[C@H](O[C@H]3[C@@H](O)C[C@H](OC4CC[C@@]5(C)[C@H](CC[C@@H]6[C@@H]5CC[C@]5(C)[C@@H](C7=CC(=O)OC7)CC[C@]65O)C4)O[C@@H]3C)O[C@@H]2C)O[C@H](C)[C@H]1O[C@@H]1O[C@H](CO)[C@@H](O)[C@H](O)[C@H]1O (some centres not stated)	none
COc1cc(C[C@@H](C)N)c(OC)cc1Br	none
O=C(Nc1ccccc1-c1ccc(Cl)cc1)c1cccnc1Cl	EPAC2 ant val 8.9µM
COP(=S)(OC)Oc1ccc(SC)c(C)c1	EPAC2 ant val inconclusive
CCOC(=O)[C@]12Cc3cc4c(cc3[C@H]1N(Cc1ccccc1)C(=O)c1ccccc12)OCO4	EPAC2 ant val inconclusive
C[C@]12CC[C@@H](O)C[C@H]1CC[C@@H]1[C@H]2CC[C@]2(C)C(=O)CC[C@@H]12	none
CC[C@H]1C[C@@H]2C[C@H]3c4[nH]c5ccc(OC)cc5c4CCN(C2)[C@@H]13	none
CCCCCCCCc1ccc(O)cc1	EPAC2 ant val 35µM
O=C1c2ccccc2C(=O)C1C(=O)C(c1ccccc1)c1ccccc1	EPAC2 ant val 79µM
CCOC(=O)[C@]12Cc3cc(N(C)C)ccc3[C@H]1N(Cc1ccccc1)C(=O)c1ccccc12	EPAC2 ant val 79µM
